# Source: PubChem BioAssay (several laboratories)
# Lmaj promast: Leishmania major promastigote growth inhibition | Leishmania major promastigotes, resazurin fluorescence viability | inhibition, % at 10 µM | 200,000 compounds, 9% hits | AID 1063; in the data active means inhibition above about 50%;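 further: promastigotes grown with compound for 44 hours at 28 °C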
# Autophagy HCS: modulators of autophagy; calls only at 10 µM (by protocol); MEF GFP-LC3 puncta imaging; test concentration mostly 10 µM; 190,000 compounds, 0.98% hits;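 active means percentage of spot-positive cells more than 3 SD above its plate mean, without a fluorescence outlier flag or 80% toxicity; inconclusive means no clear call, values can overlap the other calls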;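 further: spot-positive cell cutoff set from DMSO-treated cells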
# Insulin prom up: MIN6 insulin promoter up-regulation | 190,000 compounds, 0.3% hits | MIN6 insulin promoter-GFP reporter, high-content imaging; active compounds read high | z-score at 5 µM;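 active means z-score above 3 at 5 µM with at least 500 cells counted in the well; inconclusive means wells under 500 cells, flagged as cytotoxic or low count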
# Insulin prom inh: TRM-6 insulin promoter activity inhibition; AID 1273; 130,000 compounds, 0.9% hits; TRM-6 cells (human fetal islet line), insulin promoter-eGFP reporter, imaging; reporter expression induced with tamoxifen; inhibition, % at 2 µM;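 active means inhibition above the mean plus 3 SD, with well images judged a real hit on visual review, cut at about 60% in these data, passing the limit was not always enough; inconclusive means inhibition over the cutoff but images rejected on review; inactive means inhibition not above the cutoff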
# WT yeast gro inh: growth inhibition of WT yeast, mitochondrial fusion screen | 190,000 compounds, 2.1% hits | AID 1362 | inhibition, % at 10 µM | mitochondrial fusion phenotypic screen, WT strain; in the data active means inhibition above about 58%; tested in S. cerevisiae
# * hit, by the source's call; i = inactive; u = inconclusive; x = no result given; + = active, no number. Most compounds without a hit are left out; they make up all but 11% or so of the library.
SMILES,Lmaj promast,Autophagy HCS,Insulin prom up,Insulin prom inh,WT yeast gro inh
COc1cc(N2CCCC2)c(OC)cc1/C=C(/C#N)c1cccc(F)c1,3,+,x,-35,37
Cc1nn(-c2ccccc2)c(N)c1C(c1ccc(C(C)C)cc1)c1c(C)nn(-c2ccccc2)c1N,29,i,-0.36,-27,42
CC(C)NC(=S)N/N=C1\CCCCC1C1CCCCC1 (configuration not stated),100*,i,-0.74,-25,69
Cc1cccn2cc(CSc3nnc(Nc4ccc(C(C)C)cc4)s3)nc12,28,i,-0.29,x,68*
Cc1ccc(C(=O)Nc2ccc3c(c2)CCC3)cc1,-1,i,0.41,45,18
COc1ccc(-c2noc(CSc3nnc(Cc4ccccc4)n3-c3ccc(Cl)cc3)n2)cc1,18,i,-0.19,-31,60*
Cc1cccc(NNC(N)=S)c1C,-1,i,0.1,x,1
CC1CSc2n(-c3cccc(C(F)(F)F)c3)cc(-c3ccccc3)[n+]21 (configuration not stated),87*,i,-1.9,x,-2
CC(=O)Nc1ccccc1C(=O)C(=O)Nc1cccc(C(=O)N2CC(C)CC(C)C2)c1 (configuration not stated),-6,i,0.02,17,-2
Cc1ccc(NC(=S)NCc2cccs2)c(C)c1,16,i,0.61,0,17
CNC(=O)C12CC3CC(CC(Cl)(C3)C1)C2,-3,i,0.3,26,2
CSCCC(NC(=O)C1CCC(C)CC1)C(=O)O (configuration not stated),47,i,0.94,x,37
O=C(O)c1ccccc1C(=O)NNc1ccc(Cl)cc1Cl,-2,i,0.04,x,33
CSc1cc(-c2ccc(Cl)cc2)c(C(=O)N2CCCC2)s1,5,i,-0.08,11,-21
CCCSc1nc2c3c(sc2c(=O)[nH]1)CC(C)(CC)OC3 (configuration not stated),6,i,-1.1,x,-14
O=C(CCSc1nc(-c2ccco2)cc(C(F)(F)F)n1)N1CCN(c2ccccc2)CC1,-7,i,-0.23,-216,62*
Cc1cc(=O)[nH]c(SC(C(=O)O)c2ccccc2)n1 (configuration not stated),73*,i,0.45,12,-20
Cc1ccc(S(=O)(=O)N2CCC(C(=O)NNC(=O)c3cccnc3)CC2)cc1,-5,i,-0.08,x,-5
COc1ccc(OCC(=O)NCCc2c[nH]c3ccccc23)cc1,64*,i,0.39,-7,-2
CSc1cccc(NC(=S)N2CCC(N(C)C3CCCCC3C)CC2)c1 (configuration not stated),82*,i,0.08,-71,-3
O=C(Nc1ccccc1N1CCCCC1)c1cccc([N+](=O)[O-])c1,10,i,-0.51,x,78*
CCOC(=O)c1cnc(-n2nc(C)cc2C)nc1NC(C)c1ccccc1 (configuration not stated),96*,i,x,-4,27
Cc1ccc(NC(NC(=O)c2cccs2)C(Cl)(Cl)Cl)cc1 (configuration not stated),71*,i,0.14,20,11
CC(C)CNC(=S)N(Cc1ccco1)Cc1cc2cc3c(cc2[nH]c1=O)OCCO3,88*,i,-0.17,66,-8
O=C(NC(Cc1ccc2c(c1)OCO2)C(=O)NC(Cc1ccccc1)C(=O)O)c1ccccc1 (configuration not stated),88*,i,-0.06,67,10
SMILES,Lmaj promast,Autophagy HCS,Insulin prom up,Insulin prom inh,WT yeast gro inh
O=C(COc1ncnc2c(Cl)cc(Cl)cc12)Nc1cc([N+](=O)[O-])ccc1Cl,52*,i,-0.19,-11,3
O=C(Cn1nnc(-c2ccccc2Cl)n1)NCc1ccc2c(c1)OCO2,-5,i,0.89,x,21
O=C(NCCc1c[nH]c2ccccc12)C1CCN(S(=O)(=O)c2ccccc2F)CC1,98*,i,-0.08,x,-1
Cc1ccc(SCC(=O)NCc2cccnc2)cc1,-6,i,x,-11,16
CCN1/C(=C/c2ccc3cc(C)ccc3[n+]2CC)Sc2cc(C)ccc21,100*,u,u,i,75
CC1CCCCN1CC(=O)Nc1ccc(Oc2ccccc2)cc1 (configuration not stated),96*,i,x,-21,1
CC(=O)C1=C(C)NC(SCC(=O)c2ccc(-c3ccccc3)cc2)=C(C#N)C1c1cccnc1 (configuration not stated),30,+,0.15,-22,3
COC(=O)c1cc(C#N)c(N2CCN(C)CC2)nc1C,-2,i,-0.44,x,0
COc1ccccc1NC(=O)N1CCN(c2ccnc3cc(Cl)ccc23)CC1,x,x,-0.22,x,x
CCCCCSc1nnc(-c2ccccc2NC(C)=O)c(=O)[nH]1,-5,i,-0.39,x,-9
Cc1cccc(-n2nnnc2SCC(=O)NCC2CCCO2)c1 (configuration not stated),x,x,0.5,x,x
Cc1cccc(N(C(=O)c2nsc(Cl)c2Cl)C(C(=O)NC2CCCC2)c2ccc(O)cc2)c1 (configuration not stated),85*,i,-2.1,-97,25
CC1(C)CC(NC(=O)CC2CCCCC2)CC(C)(C)N1,2,i,x,82*,-9
COc1cccc(CC2(CO)CCN(Cc3ccc(NC(C)=O)cc3)CC2)c1,-6,i,x,x,2
CCc1ccccc1SCc1noc(C(=O)NCC2CCCO2)c1C(=O)O (configuration not stated),-5,i,-0.37,43,4
CC1CN(C2CCN(C(=O)c3ccccc3)CC2)CC(C)O1 (configuration not stated),39,i,0.08,16,-8
Cc1nc2nc3c(c(=O)n2[nH]1)CCC3,-10,i,-0.91,19,0
O=C(OCn1ncc(Br)c(Br)c1=O)c1c(F)cccc1F,100*,+,u,-257,81
O=C(O)COc1ccc(F)cc1Br,x,x,-0.14,x,x
O=C(Nc1cnn(Cc2ccc(Cl)cc2)c1)c1ccc([N+](=O)[O-])cc1,-6,i,-0.14,x,2
CC(NCc1ccc(OCc2ccc(Cl)cc2)cc1)C(O)c1ccccc1 (configuration not stated),100*,i,-2.4,x,94
COC(=O)c1cc(=O)n(Cc2ccc3c(c2)OCO3)c(=Nc2ccc(F)cc2)s1,87*,i,-0.22,x,12
O=[N+]([O-])c1ccc(C[n+]2cc(-c3ccc(Cl)c(Cl)c3)n3c2CCCCC3)cc1,x,x,1.8,x,x
CSc1nc(N2CCN(c3ccccc3)CC2)cc(N2CCN(c3ccccc3)CC2)n1,21,i,0.05,23,2
Cc1cc(-c2ccccc2)nc(SC(C(=O)O)c2ccccc2)n1 (configuration not stated),-3,i,0.15,x,1
CC(Oc1ccccc1)C(=O)NNC(=O)c1ccccn1 (configuration not stated),79*,i,0.11,-29,2
COc1ccc(S(=O)(=O)NNC(=O)c2ccc(-n3c(C)ccc3C)cc2)cc1,x,x,-0.31,x,x
Cc1c(C(=O)NC(=S)Nc2ccc(NC(=O)c3cccs3)cc2)cccc1[N+](=O)[O-],98*,i,x,40,x
